Results on 25 compounds are retold here after PubChem BioAssay (NCATS).

The nature of test [1]: qHTS for Inhibitors of the Functional Ribonucleoprotein Complex (vRNP) of Lassa (LASV) Arenavirus: LASV Primary Screen - GLuc reporter signal (AID 1347082; calls by dose curve; tested in HEK293 reporter line; also: nearly all actives have a fitted effect of over 60% in size; also: potency is read from the fitted curve at half-maximal effect; as to activity change, negative = inhibition: % is scaled to controls: 0 for no effect and ±100 for the full control effect).
The nature of test [2]: qHTS for Inhibitors of the Functional Ribonucleoprotein Complex (vRNP) of Lassa (LASV) Arenavirus: Viability assay - alamar blue signal for LASV Primary Screen (AID 1347083; calls by dose curve; tested in HEK293 reporter line; also: nearly all actives have a fitted effect of over 80% in size; also: potency is read from the fitted curve at half-maximal effect).
The target in test [3] is Nucleoprotein (Lymphocytic choriomeningitis virus (strain Armstrong)) (UniProt P09992). Description: qHTS for Inhibitors of the Functional Ribonucleoprotein Complex (vRNP) of Lymphocytic Choriomeningitis Arenaviruses (LCMV): LCMV Primary Screen - GLuc reporter signal (AID 1347086). Also: nearly all actives have a fitted effect of over 70% in size. Also: potency is read from the fitted curve at half-maximal effect. As to activity change, negative = inhibition: % is scaled to controls: 0 for no effect and ±100 for the full control effect.
Chain of Nucleoprotein (Lymphocytic choriomeningitis virus (strain Armstrong)) (P09992 whole entry, looked up): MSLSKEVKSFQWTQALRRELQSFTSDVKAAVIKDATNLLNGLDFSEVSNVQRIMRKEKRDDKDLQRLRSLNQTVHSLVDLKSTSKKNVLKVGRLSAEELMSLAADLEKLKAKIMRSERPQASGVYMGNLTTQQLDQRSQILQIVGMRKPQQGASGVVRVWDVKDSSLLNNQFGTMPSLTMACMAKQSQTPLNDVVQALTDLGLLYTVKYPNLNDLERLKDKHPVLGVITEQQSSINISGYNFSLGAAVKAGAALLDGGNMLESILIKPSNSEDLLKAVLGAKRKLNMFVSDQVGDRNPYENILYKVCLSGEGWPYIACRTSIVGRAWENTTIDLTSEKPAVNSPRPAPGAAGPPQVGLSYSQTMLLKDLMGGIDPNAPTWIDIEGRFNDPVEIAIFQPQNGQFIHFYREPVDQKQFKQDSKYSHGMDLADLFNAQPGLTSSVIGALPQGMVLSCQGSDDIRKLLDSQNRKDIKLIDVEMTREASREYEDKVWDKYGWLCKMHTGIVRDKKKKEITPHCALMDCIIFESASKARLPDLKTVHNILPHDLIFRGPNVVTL
Test [4] can be described thus: Cytotoxicity counterscreen for inhibitors of SARS-CoV-2 cell entry (AID 1645845). Also: nearly all actives have a fitted effect of over 50% in size. Also: potency is read from the fitted curve at half-maximal effect. The procedure, abridged: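 HEK293-ACE2 cells (Expi293F stably expressing human ACE2) seeded overnight, then compound for 1 h plus 48 h at 37C. Viability as ATP content by luminescence; normalized to wells with cells and media-only wells.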
Test [5] in a line: qHTS profiling of the MIPE4 collection as inhibitors of Plasmodium falciparum (3D7) proliferation (AID 743344; call rule not given here;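 also: scaled between DMSO vehicle wells and 0.29 µM artemisinin as full inhibition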). As to conditions: P. falciparum 3D7 in erythrocytes, SYBR Green DNA fluorescence, 72 h; at 28.5 µM (top of the series) unless noted. A digest of the protocol: (§1)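 Erythrocytes infected with P. falciparum (0.3% parasitemia, 2.5% hematocrit) incubated with compounds 72 h at 37 C, 5% CO2. Lysis with saponin/Triton buffer containing SYBR Green I, overnight at room temperature in the dark; DNA fluorescence (485/535 nm) normalised to 0.29 uM artemisinin and DMSO.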

Test [6] can be described thus: qHTS profiling of the MIPE4 collection as inhibitors of Plasmodium falciparum (DD2) proliferation (AID 743345; call rule not given here). As to conditions: P. falciparum Dd2 in erythrocytes, SYBR Green DNA, 72 h; at 28.5 µM (top of the series) unless noted. A digest of the protocol:
as §1

A short description of test [7]: qHTS profiling of the MIPE4 collection as inhibitors of Plasmodium falciparum (HB3) proliferation (AID 743347; call rule not given here;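 also: plate controls were DMSO vehicle wells for no effect and artemisinin wells for full effect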). Particulars: P. falciparum HB3 in erythrocytes, SYBR Green DNA, 72 h; at 28.5 µM (top of the series) unless noted. A digest of the protocol:
as §1

Test [8] can be described thus: Primary qHTS for inhibitors of SARS-S pseudo-typed particle cell entry (AID 1479145). Also: % is scaled to controls: 0 for no effect and ±100 for the full control effect; nearly all actives have a fitted effect of over 45% in size.
A short description of test [9]: Primary qHTS for Huh7 cytotoxicity: counterscreen for inhibitors of MERS-S pseudotyped particle cell entry (AID 1479147). As to conditions: outcome: dose series up to 57.1 µM unless noted.
Test [10] can be described thus: Primary qHTS for inhibitors of MERS-S pseudo-typed particle cell entry (AID 1479149). Also: nearly all actives have a fitted effect of over 60% in size.
The nature of test [11]: Primary qHTS for Vero E6 cytotoxicity: counterscreen for inhibitors of SARS-S pseudo-typed particle cell entry (AID 1479150). As to conditions: outcome: dose series up to 57.1 µM unless noted.
The nature of test [12]: Primary qHTS to identify inhibitors of SARS-CoV-2 cell entry (AID 1645846). Also: nearly all actives have a fitted effect of over 45% in size. Also: potency is read from the fitted curve at half-maximal effect. As to conditions: activity change, negative = inhibition: at 57.1 µM (top of the series) unless noted. The procedure, abridged:
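HEK293-ACE2 (Expi293F, stable hACE2), 1500 cells/well, o/n 37C; cpd 23 nL pin, 1 h; MLV-PP w/ SARS-CoV-2-S (Wuhan-Hu-1, Δ19 C-term); 48 h 37C; Bright-Glo luminescence; normalized vs S-PP and bald PP.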

Test [13] in a line: Validation screen for inhibitors of Lassa infection (AID 463096). Also: % is scaled to controls: 0 for no effect and ±100 for the full control effect.
A short description of test [14]: Inducers of the Endoplasmic Reticulum Stress Response (ERSR) in human glioma: Validation (AID 504836; active = well fitted curve in the direction sought with a large enough effect; an effect the other way counts as inactive or inconclusive; also: 0% is about no effect). The procedure, abridged:
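Stably transfected U87-MG glioma cells carrying a GRP78-based luciferase sensor; 16 h compound incubation. Luminescence end-point read 10 min after Bright-Glo addition at room temperature.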

Test [15] is described as follows: Confirmatory qHTS to identify inhibitors of SARS-CoV-2 cell entry (AID 1645844). Also: potency is read from the fitted curve at half-maximal effect; nearly all actives have a fitted effect of over 45% in size. A digest of the protocol:
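HEK293-ACE2 cells were pretreated 1 h with compound, then infected with MLV-based pseudoparticles bearing C-terminally truncated Wuhan-Hu-1 spike for 48 h at 37C; luciferase luminescence normalized to spike PP and bald PP wells.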

Test [16] is described as follows: VSVG counterscreen qHTS to identify inhibitors of SARS-CoV-2 cell entry (AID 1645847). Also: potency is read from the fitted curve at half-maximal effect; nearly all actives have a fitted effect of over 65% in size. The procedure, abridged:
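Expi293F/hACE2 cells, overnight plating; cpd 1 h, 37C/5% CO2; + VSV-G PP (MLV pseudotyping), 48 h; supernatant removed, Bright-Glo luciferase read. Norm: VSV-G PP and bald PP wells.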

Test [17] deals with Alpha-galactosidase (Coffea arabica) (UniProt Q42656). The experiment in a line: Counterscreen for Glucocerebrosidase Inhibitors: qHTS Assay for Coffee Bean alpha-Galactosidase at pH 4.5 (AID 957; active = well fitted curve in the direction sought with a large enough effect; an effect the other way counts as inactive or inconclusive;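 also: plate controls were enzyme alone for no effect and no enzyme for full effect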). A digest of the protocol: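 Coffee bean enzyme (2 nM) with 80 uM 4-methylumbelliferyl alpha-D-galactopyranoside in 50 mM citric acid, 0.005% Tween-20, pH 4.5, 20 min at room temperature; compounds 0.7 nM–77 uM. Stopped at pH 10, fluorescence 365/440 nm; AC50 from Hill fits.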
Chain of Alpha-galactosidase (Coffea arabica) (Q42656 whole entry, looked up): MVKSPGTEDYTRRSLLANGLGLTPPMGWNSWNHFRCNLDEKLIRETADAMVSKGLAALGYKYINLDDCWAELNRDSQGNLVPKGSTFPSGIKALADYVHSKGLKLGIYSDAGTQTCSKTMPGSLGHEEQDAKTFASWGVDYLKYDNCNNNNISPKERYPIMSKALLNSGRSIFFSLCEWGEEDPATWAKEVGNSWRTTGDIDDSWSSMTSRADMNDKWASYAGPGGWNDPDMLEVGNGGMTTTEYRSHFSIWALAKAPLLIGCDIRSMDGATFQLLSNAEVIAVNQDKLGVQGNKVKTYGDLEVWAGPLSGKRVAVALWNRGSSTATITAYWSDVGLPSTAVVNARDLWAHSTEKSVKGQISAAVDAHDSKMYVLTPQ

Test [18] shares this target. The experiment in a line: Counterscreen for Glucocerebrosidase Inhibitors: qHTS Assay for Coffee Bean alpha-Galactosidase at pH 5.9 (AID 998; active = well fitted curve in the direction sought with a large enough effect; an effect the other way counts as inactive or inconclusive;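 also: plate controls were uninhibited enzyme for no effect and no-enzyme basal signal for full effect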). The procedure, abridged:
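Green coffee bean enzyme (2 nM) with 4-methylumbelliferyl alpha-D-galactopyranoside (80 uM) in 50 mM citric acid, 0.005% Tween-20, pH 5.9, 20 min at room temperature; compounds 0.7 nM–77 uM. Stopped at pH 10, fluorescence Ex365/Em440; Hill-fit AC50.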

Test [19] deals with Cytochrome P450 3A4 (Homo sapiens) (UniProt P08684). The experiment in a line: qHTS Assay for Activators of Cytochrome P450 3A4 (AID 885; active = well fitted curve in the direction sought with a large enough effect; an effect the other way counts as inactive or inconclusive; also: nearly all actives have a fitted effect of over 65% in size). A digest of the protocol: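 20nM CYP3A4 + 25uM Luciferin-PPXE (=KM), 200mM KPO4; cpd 10 min RT; NADPH regen, 60 min RT; stop w/ detection buffer, 20 min; luminescence. Normalized to 57 uM ketoconazole.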
Chain of Cytochrome P450 3A4 (Homo sapiens) (P08684 whole entry, looked up): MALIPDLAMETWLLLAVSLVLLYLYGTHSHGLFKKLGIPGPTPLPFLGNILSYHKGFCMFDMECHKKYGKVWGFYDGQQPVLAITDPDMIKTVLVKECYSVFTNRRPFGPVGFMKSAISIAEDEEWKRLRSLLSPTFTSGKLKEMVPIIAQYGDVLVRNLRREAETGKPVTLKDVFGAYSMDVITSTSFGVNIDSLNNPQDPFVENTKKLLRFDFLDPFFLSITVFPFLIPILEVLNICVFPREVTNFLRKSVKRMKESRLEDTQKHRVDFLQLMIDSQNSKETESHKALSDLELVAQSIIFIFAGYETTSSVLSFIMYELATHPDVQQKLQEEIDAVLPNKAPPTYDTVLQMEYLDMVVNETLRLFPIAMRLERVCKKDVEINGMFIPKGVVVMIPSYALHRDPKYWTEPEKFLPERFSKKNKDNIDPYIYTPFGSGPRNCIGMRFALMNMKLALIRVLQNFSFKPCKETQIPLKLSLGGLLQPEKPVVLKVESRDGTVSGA
A short description of test [20]: S16 Schwann cell PMP22 intronic element firefly luciferase assay (AID 624032; active = well fitted curve in the direction sought with a large enough effect; an effect the other way counts as inactive or inconclusive; also: potency is read from the fitted curve at half-maximal effect; nearly all actives have a fitted effect of over 30% in size). The procedure, abridged:
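Rat S16 Schwann cells stably carrying firefly luciferase driven by a PMP22 intronic element, in 10% FBS, treated 24 h at 37 C. ONE-Glo luminescence normalized to PTC124 control and DMSO (0%); curves classed by r2, magnitude and activity.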

The nature of test [21]: qHTS for Inhibitors of the Functional Ribonucleoprotein Complex (vRNP) of Lymphocytic Choriomeningitis Arenaviruses (LCMV): Viability assay - alamar blue signal for LCMV Primary Screen (AID 1347085; calls by dose curve; tested in HEK293 reporter line; also: nearly all actives have a fitted effect of over 80% in size; also: potency is read from the fitted curve at half-maximal effect).

Inconclusive results are not listed. The source made the active and inactive calls. Unless noted, calls follow the shape of the full dose curve.

Take `Cc1cc(Cl)ccc1OCCCC(=O)NO`: the Potency result in [1], in [3] and in test [4] was “inactive” throughout. The Potency in [2] is 24.3 µM (active).

`C[C@H](CCC(=O)O)[C@H]1CC[C@H]2[C@H]3[C@@H](CC[C@]12C)[C@@]1(C)CC[C@@H](O)C[C@H]1C[C@@H]3O`: the parasite growth, % of DMSO control in test [5] amounted to 8.82%. In test [6], this compound gave a parasite growth remaining, % of DMSO control (lower = more inhibition) of 12.3%. In [7], this compound came in with a growth, % of control of 23.1%. Also, the Potency entry in test [1], in test [2], in [8], in test [10] and in [4] was “inactive” throughout. For the same compound, the compound was classed as inactive in test [9] and in test [11]. For the same compound, in test [12], the activity change, negative = inhibition worked out at 0.336%.

On to `CC(C)C[C@H](CC(=O)O)C(=O)N[C@@H](Cc1c[nH]c2ccccc12)C(=O)N[C@@H](C)c1ccccc1`, for which the Potency entry in test [1], in test [2], in test [3] and in test [4] was “inactive” in each case. Besides, in [12], the activity change, negative = inhibition is -6.02%.

For the compound `CN(C)C(=O)/N=N/C(=O)N(C)C`, the Potency result in test [13], in test [1], in test [2] and in [3] was “inactive” in each case. Further, the compound was called inactive in test [14].

For `COC(=O)Nc1ccc(-c2nc(N3CCOCC3)c3cnn(C4CCN(Cc5cccnc5)CC4)c3n2)cc1`, the Potency in test [1] is 0.109 µM (active); in [2], 0.153 µM (active); in [15] it was 5.41 µM (active); in test [12] it was 6.31 µM (active); in test [16] it was 9.61 µM (active).

In the case of `O=c1[nH]c2cc(Cl)c(Cl)cc2[nH]c1=O`, the compound was classed as inactive in test [17] and in test [18]. The Potency entry in [13], in test [1], in test [2] and in test [3] was “inactive” in each case.

Take `CCCn1c(=O)c2[nH]c(-c3cnn(Cc4cccc(C(F)(F)F)c4)c3)nc2n(CC)c1=O`: the Potency result in [1], in test [2] and in [4] was “inactive” throughout.

For the compound `CCNc1cc(NC2CCC(O)CC2)nc(Nc2ccc3c(ccn3Cc3ccccc3)c2)n1` (centres undefined), the Potency entry in test [1], in test [2] and in test [4] was “inactive” in each case.

Consider `CC(C)C[C@H](NC(=O)CNC(=O)c1cc(Cl)ccc1Cl)B1OC(=O)CC(CC(=O)O)(C(=O)O)O1` (some centres undefined), for which the Potency in test [1] is 7.69 µM (active); in test [2], 1.93 µM (active); in test [4], 0.891 µM (active). Besides, the activity change, negative = inhibition in test [12] is -99.4%.

`CC=C(C)C(=O)O[C@H]1C(C)=C[C@]23C(=O)[C@@H](C=C(CO)[C@@H](O)[C@]12O)[C@H]1[C@@H](C[C@H]3C)C1(C)C` had a parasite growth remaining, % of DMSO control (lower = more inhibition) in test [6] of 78.2%. The Potency entry in [1] and in [3] was “inactive” throughout. The Potency in [2] is 4.32 µM (active).

With `CCC(C(=O)O)C1CCC(C)C(C(C)C(O)C(C)C(=O)C(CC)C2OC3(C=CC(O)[C@@]4(CC[C@](C)(C5CC[C@@](O)(CC)C(C)O5)O4)O3)C(C)CC2C)O1` (some centres undefined), the Potency result in test [19] and in test [4] was “inactive” in each case. The Potency in test [20] is 0.361 µM (active); in test [1], 3.43 µM (active); in test [2], 4.85 µM (active); in [3], 0.968 µM (active).

Turning to `C=CCn1c(=O)c2c(nc(-c3ccc(S(=O)(=O)O)cc3)n2C)n(C)c1=O`, the result in test [17], in [18] and in [14] was inactive. Besides, the Potency entry in test [13], in test [1], in test [2] and in [3] was “inactive” each time.

On to `Cn1cc(C[C@@H](N)C(=O)O)c2ccccc21`, for which the Potency result in test [1] and in test [2] was “inactive” throughout. Besides, the outcome in test [4] is “inactive [at 11.3 µM]”. In addition, in test [12], the activity change, negative = inhibition was -6.52% [at 11.3 µM].

As for `CN(C(Cc1ccc(OS(=O)(=O)c2cccc3cnccc23)cc1)C(=O)N1CCN(c2ccccc2)CC1)S(=O)(=O)c1cccc2cnccc12` (centres undefined), the Potency is 13.7 µM (active) in test [1] and 21.7 µM (active) in test [2]. Also, the Potency entry in [4] was “inactive”.

Consider `N=c1ccn2c(n1)O[C@H]1[C@H](O)[C@@H](CO)O[C@H]12`, for which the result in test [14] was inactive. Also, the Potency result in test [1], in [2] and in test [3] was “inactive” in each case.

Consider `Cc1cccc(-c2[nH]c(C(C)(C)C)nc2-c2ccc3c(c2)OCO3)n1`, for which the Potency in test [1] is 10.9 µM (active); in test [2], 7.69 µM (active); in test [3], 7.69 µM (active); in [4], 17.8 µM (active).

Regarding `N[C@@]1(C(=O)O)CS(=O)(=O)[C@H]2[C@H](C(=O)O)[C@H]21`, the Potency result in test [1], in test [3], in [4] and in test [12] was “inactive” each time. Further, the Potency in test [2] was 19.3 µM (active).

As for `COc1cc2c(cc1OC)C(C)N(Cc1ccc3c(c1)OCO3)CC2` (centres undefined), the Potency result in test [1], in test [21] and in test [3] was “inactive” each time.

For `O=C1NC(O)CCN1[C@@H]1O[C@H](CO)[C@H](O)[C@H]1O` (some centres undefined), the Potency entry in test [1], in test [2] and in [4] was “inactive” in each case. In addition, the activity change, negative = inhibition in test [12] is -26.7%.

Consider `Oc1ccc2c(c1)OCC1(O)Cc3cc(O)c(O)cc3C21` (centres undefined), for which the Potency entry in test [1], in test [21] and in [3] was “inactive” each time.

Consider `O=C(c1ccc(C=Cc2n[nH]c3ccccc23)cc1)N1CCNCC1`, for which the Potency entry in [1], in [21] and in test [3] was “inactive” each time.

For the compound `OCC1OC(n2cnc3c(NCc4ccccc4O)ncnc32)C(O)C1O` (centres undefined), the Potency entry in test [1] was “inactive”. Besides, the Potency in [21] is 4.47 µM (active).

As for `O=C1c2c(O)cc(O)cc2OC(c2ccc(O)c(O)c2)C1O` (centres undefined), the Potency result in test [13], in test [1], in test [2] and in test [4] was “inactive” throughout. In [14], the result was inactive. Further, the activity change, negative = inhibition in [12] was determined as 4.53%.

Consider `COC1=C2C[C@@H](C)C[C@H](OC)[C@@H](O)[C@@H](C)C=C(C)[C@H](OC(N)=O)[C@@H](OC)C=CC=C(C)C(=O)NC(=CC1=O)C2=O`, for which the Potency in test [1] is 9.68 µM (active); in test [21] it was 13.7 µM (active); in test [3], 15.3 µM (active).

On to `COc1ccc(Cc2ccc(NC(N)=O)cc2)cc1-c1cccc(Cl)c1`, for which the Potency result in test [1] was “inactive”. The Potency in test [21] was 9.68 µM (active).
